Reference: PubChem BioAssay (Tox21)
“And” between values parts separate entries of the source, which are not always exact repeats. Equal entries are not always repeated. Results filed as inconclusive are left out. Entries that show only a call come without a potency. Where a structure was tested more than once in an assay, its records may differ in their call. The source made the active and inactive calls. Unless noted, calls come from the whole dose curve; as a rule, active = well fitted curve in the direction sought with a large enough effect in the repeat runs; inconclusive = weak or mixed curves; inactive = no such curve, though single readings can be large; an effect the other way counts as inactive or inconclusive.

What was measured:
[1] = qHTS assay to identify aromatase inhibitors - cell viability counter screen (AID 743084);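 note: cells stimulated with testosterone during compound exposure; nearly all actives have a fitted effect of over 55% in size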; note: potency is the fitted concentration of half-maximal effect
[2] = target: Aryl hydrocarbon receptor (Homo sapiens) (UniProt P35869); assay: qHTS assay to identify small molecule that activate the aryl hydrocarbon receptor (AhR) signaling pathway (AID 743085); note: nearly all actives have a fitted effect of over 15% in size; note: potency is the fitted concentration of half-maximal effect;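 for activation: HG2L7.5c1 human HepG2 liver cells with stably integrated DRE-driven firefly reporter; series mostly up to about 70 µM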
Outline: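 Reporter assay in engineered HepG2 line HG2L7.5c1, whose plasmid carries twenty dioxin responsive elements upstream of firefly luciferase. Treatment lasted 24 h at 37C; ONE-Glo luminescence gauged induction.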

[3] = qHTS assay to identify small molecule that activate the aryl hydrocarbon receptor (AhR) signaling pathway - cell viability counter screen (AID 743086); note: nearly all actives have a fitted effect of over 45% in size; note: potency is the fitted concentration of half-maximal effect
Outline: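 Cytotoxicity counter screen: CellTiter-Fluor signal (30 min, 37 C) in 4000 HepG2 cells/well carrying the DRE-luciferase reporter, following 24 h compound exposure at 37 C.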

[4] = target: Peroxisome proliferator-activated receptor gamma (Homo sapiens) (UniProt P37231); assay: qHTS assay to identify small molecule antagonists of the peroxisome proliferator-activated receptor gamma (PPARg) signaling pathway (AID 743191; calls by dose curve; note: nearly all actives have a fitted effect of over 30% in size; note: potency is the fitted concentration of half-maximal effect)
Outline: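 Beta-lactamase reporter under UAS control in HEK293H PPARg-bla cells; compound treatment 17 h at 37C. Read-out: fluorescence intensity after 1 h room-temperature incubation with LiveBLAzer B/G FRET substrate.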

[5] = qHTS assay to identify small molecule antagonists of the peroxisome proliferator-activated receptor gamma (PPARg) signaling pathway - cell viability counter screen (AID 743194); note: nearly all actives have a fitted effect of over 55% in size; note: potency is the fitted concentration of half-maximal effect
Outline: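 Viability was measured as CellTiter-Glo luminescence in GeneBLAzer PPARg UAS-bla HEK293H cells. These cells had been exposed 17 h at 37 C to compounds together with rosiglitazone at 50 nM final, with the beta-lactamase readout taken in the same wells.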

[6] = qHTS assay for small molecule agonists of the antioxidant response element (ARE) signaling pathway (AID 743202; active = well fitted activation curve with a large enough effect in the signal ratio in the repeat runs, not every such curve was filed as active; the % refers to the signal ratio; note: potency is the fitted concentration of half-maximal effect)
Outline: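 Beta-lactamase reporter activity, read as fluorescence intensity, reflects ARE/Nrf2 pathway induction in HepG2 cells after 16 h compound exposure at 37 C; substrate loading was 2 h at room temperature.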

[7] = qHTS assay for small molecule activators of the heat shock response signaling pathway - cell viability counter screen (AID 743209); note: nearly all actives have a fitted effect of over 50% in size; note: potency is the fitted concentration of half-maximal effect
Outline: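 Same-well multiplex: after 2.5 h room-temperature incubation with LiveBLAzer B/G substrate and fluorescence reading, CellTiter-Glo reagent was added to HSE-bla HeLa cells that had received compound for 5 h at 37 C; luminescence read after 30 min.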

[8] = qHTS assay to identify small molecule antagonists of the peroxisome proliferator-activated receptor delta (PPARd) signaling pathway - cell viability counter screen (AID 743213); note: nearly all actives have a fitted effect of over 50% in size; note: potency is the fitted concentration of half-maximal effect
Outline: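 Viability counter-screen, qHTS format: PPARd-bla HEK293H, L165041 300 nM final, 17 h compound exposure at 37 C, CellTiter-Glo luminescence after 30 min RT.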

[9] = qHTS assay to identify small molecule agonists of the farnesoid-X-receptor (FXR) signaling pathway - cell viability counter screen (AID 743218); note: nearly all actives have a fitted effect of over 45% in size; note: potency is the fitted concentration of half-maximal effect
Outline: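 Readout: CellTiter-Glo luminescence, 30 min RT, multiplexed after the FXR-bla FRET reading. HEK 293T FXR-UAS-bla cells received compound 5 h post-plating and were incubated 16 h at 37 C.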

[10] = target: Bile acid receptor (Homo sapiens) (UniProt Q96RI1); assay: qHTS assay to identify small molecule agonists of the farnesoid-X-receptor (FXR) signaling pathway (AID 743220; active = well fitted activation curve with a large enough effect in the signal ratio in the repeat runs, not every such curve was filed as active; the % refers to the signal ratio)
Outline: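 FXR-UAS-bla HEK 293T cells carrying a UAS-driven beta-lactamase reporter were plated for 5 h at 37C/5% CO2, then exposed to DMSO-dissolved Tox21 10K compounds for 16 h at 37C. A LiveBLAzer B/G FRET substrate was loaded for 2 h at room temperature before fluorescence reading.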

[11] = qHTS assay to identify small molecule antagonists of the farnesoid-X-receptor (FXR) signaling pathway - cell viability counter screen (AID 743221; active = well fitted cell-killing curve with a large enough effect in the repeat runs, not every such curve was filed as active; note: nearly all actives have a fitted effect of over 50% in size; note: potency is the fitted concentration of half-maximal effect)
Outline: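 CellTiter-Glo, 30 min RT, luminescence; same wells as the LiveBLAzer FRET read. Cells: FXR-UAS-bla HEK 293T. Treatment: compound with chenodeoxycholic acid 50 uM final, 16 h at 37 C.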

[12] = qHTS assay for small molecule agonists of the antioxidant response element (ARE) signaling pathway - cell viability counter screen (AID 743203; calls by dose curve; note: nearly all actives have a fitted effect of over 55% in size; note: potency is the fitted concentration of half-maximal effect)
Outline: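 Measured in the same wells as the beta-lactamase ARE reporter, this read-out is CellTiter-Glo luminescence from HepG2 ARE-bla cells given compounds for 16 hrs.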

[13] = qHTS assay to identify small molecule agonists of the peroxisome proliferator-activated receptor delta (PPARd) signaling pathway - cell viability counter screen (AID 743211); note: nearly all actives have a fitted effect of over 55% in size; note: potency is the fitted concentration of half-maximal effect
Outline: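 Multiplexed format: after the 2 h room-temperature LiveBLAzer B/G FRET step, CellTiter-Glo was added to the same wells. Luminescence after 30 min gave cell viability; compound exposure was 17 h at 37C.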

[14] = target: Peroxisome proliferator-activated receptor delta (Homo sapiens) (UniProt Q03181); assay: qHTS assay to identify small molecule antagonists of the peroxisome proliferator-activated receptor delta (PPARd) signaling pathway (AID 743215; active = well fitted inhibition curve with a large enough effect in the signal ratio in the repeat runs, not every such curve was filed as active; the % refers to the signal ratio;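 note: cells stimulated with agonist L165041 at 300 nM final during compound exposure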; note: potency is the fitted concentration of half-maximal effect)
Outline: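 Fluorescence from cleaved LiveBLAzer B/G FRET substrate (2 h, room temperature) reports PPARd-driven beta-lactamase in HEK293H UAS-bla cells. Cells had been treated 17 h at 37 C with compound plus 300 nM final L165041.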

[15] = target: Vitamin D3 receptor (Homo sapiens) (UniProt P11473); assay: qHTS assay to identify small molecule agonists of the vitamin D receptor (VDR) signaling pathway (AID 743222; calls by dose curve)
Outline: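 Following 4 h attachment at 37C, VDR-bla cells (2,000 per well) received DMSO-dissolved compounds or controls. After 16 h incubation, LiveBLAzer B/G FRET substrate was added and fluorescence read 2 h later at room temperature.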

[16] = target: Vitamin D3 receptor (Homo sapiens) (UniProt P11473); assay: qHTS assay to identify small molecule antagonists of the vitamin D receptor (VDR) signaling pathway (AID 743223; active = well fitted inhibition curve with a large enough effect in the signal ratio in the repeat runs, not every such curve was filed as active; the % refers to the signal ratio; note: potency is the fitted concentration of half-maximal effect)
Outline: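 After VDR-bla cells are plated and left 4 h at 37C, DMSO-dissolved compounds and 3 nM (final) calcitriol agonist are added. Incubation continues 16 h at 37C; FRET beta-lactamase substrate then develops 2 h at room temperature.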

[17] = target: Peroxisome proliferator-activated receptor gamma (Homo sapiens) (UniProt P37231); assay: qHTS assay to identify small molecule agonists of the peroxisome proliferator-activated receptor gamma (PPARg) signaling pathway (AID 743094; active = well fitted activation curve with a large enough effect in the signal ratio in the repeat runs, not every such curve was filed as active; the % refers to the signal ratio)
Outline: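 Cell-based bla reporter, HEK293H background, PPARg-driven UAS. Pre-incubation 5 h, 37C, 5% CO2. Compound 17 h, 37C. Substrate 1 h RT; fluorescence.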

[18] = qHTS assay for small molecule activators of the heat shock response signaling pathway (AID 743210; active = well fitted activation curve with a large enough effect in the signal ratio in the repeat runs, with a control signal flat, not every such curve was filed as active; the % refers to the signal ratio;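 note: HeLa cells with beta-lactamase reporter driven by heat shock elements; series mostly up to about 63 µM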)
Outline: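 Fluorescence from a cleaved B/G FRET substrate (2.5 h, room temp) reports HSE-driven beta-lactamase in HeLa cells treated 5 h at 37 C with DMSO-dissolved compounds.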

[19] = target: Peroxisome proliferator-activated receptor delta (Homo sapiens) (UniProt Q03181); assay: qHTS assay to identify small molecule agonists of the peroxisome proliferator-activated receptor delta (PPARd) signaling pathway (AID 743212; calls by dose curve;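 note: HEK293H cells with PPARd UAS beta-lactamase reporter GeneBLAzer system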)
Outline: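 Steps: seed PPARd-bla HEK293H cells; incubate 5 h, 37 C, 5% CO2; add compounds in DMSO; incubate, 37 C; add LiveBLAzer B/G FRET substrate; hold 2 h at room temperature; measure fluorescence.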

[20] = target: Bile acid receptor (Homo sapiens) (UniProt Q96RI1); assay: qHTS assay to identify small molecule antagonists of the farnesoid-X-receptor (FXR) signaling pathway (AID 743217; active = well fitted inhibition curve with a large enough effect in the signal ratio in the repeat runs, not every such curve was filed as active; the % refers to the signal ratio)
Outline: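 FRET fluorescence after 2 h room-temperature LiveBLAzer loading gives the readout. Prior step: FXR-bla HEK 293T cells, seeded and incubated 5 h, received test compounds plus 50 uM final CDCA for 16 h at 37 °C.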

Chain of Aryl hydrocarbon receptor (Homo sapiens) (P35869 whole entry, looked up): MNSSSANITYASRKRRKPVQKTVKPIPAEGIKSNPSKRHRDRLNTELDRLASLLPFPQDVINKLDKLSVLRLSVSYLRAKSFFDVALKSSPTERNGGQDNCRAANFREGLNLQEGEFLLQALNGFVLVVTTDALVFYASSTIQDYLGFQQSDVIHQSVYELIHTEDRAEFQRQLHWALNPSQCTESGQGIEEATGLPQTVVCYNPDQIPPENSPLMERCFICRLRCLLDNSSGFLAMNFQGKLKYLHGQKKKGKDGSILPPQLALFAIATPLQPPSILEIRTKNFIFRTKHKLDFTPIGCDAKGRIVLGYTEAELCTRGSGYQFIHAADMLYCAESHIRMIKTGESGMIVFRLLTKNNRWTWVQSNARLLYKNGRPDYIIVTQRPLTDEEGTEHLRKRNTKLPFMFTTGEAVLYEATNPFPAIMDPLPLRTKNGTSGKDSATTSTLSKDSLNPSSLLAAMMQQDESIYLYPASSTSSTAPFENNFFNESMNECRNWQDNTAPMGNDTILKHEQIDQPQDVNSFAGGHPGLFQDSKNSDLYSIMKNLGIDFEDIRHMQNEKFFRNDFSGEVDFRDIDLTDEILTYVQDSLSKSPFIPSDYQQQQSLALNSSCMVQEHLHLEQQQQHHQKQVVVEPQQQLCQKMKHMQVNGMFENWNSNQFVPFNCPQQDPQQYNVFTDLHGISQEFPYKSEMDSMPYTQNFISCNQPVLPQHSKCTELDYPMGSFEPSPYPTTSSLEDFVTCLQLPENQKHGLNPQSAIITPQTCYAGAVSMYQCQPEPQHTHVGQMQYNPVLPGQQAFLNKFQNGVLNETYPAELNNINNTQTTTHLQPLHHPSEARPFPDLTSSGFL
Chain of Bile acid receptor (Homo sapiens) (Q96RI1 whole entry, looked up): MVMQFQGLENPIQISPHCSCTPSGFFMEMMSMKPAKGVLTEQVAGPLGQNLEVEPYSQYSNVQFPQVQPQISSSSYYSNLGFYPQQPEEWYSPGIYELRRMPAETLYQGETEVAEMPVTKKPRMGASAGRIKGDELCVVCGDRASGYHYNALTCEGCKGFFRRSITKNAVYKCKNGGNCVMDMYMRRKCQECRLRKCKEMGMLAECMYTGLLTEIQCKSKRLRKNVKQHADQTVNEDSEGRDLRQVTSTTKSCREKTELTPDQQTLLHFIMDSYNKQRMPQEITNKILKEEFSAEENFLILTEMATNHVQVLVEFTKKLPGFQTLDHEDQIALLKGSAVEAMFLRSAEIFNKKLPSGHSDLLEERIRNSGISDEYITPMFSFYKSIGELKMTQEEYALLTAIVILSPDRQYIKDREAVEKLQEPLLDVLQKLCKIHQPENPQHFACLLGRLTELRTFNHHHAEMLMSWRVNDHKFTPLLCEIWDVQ
Chain of Peroxisome proliferator-activated receptor delta (Homo sapiens) (Q03181 whole entry, looked up): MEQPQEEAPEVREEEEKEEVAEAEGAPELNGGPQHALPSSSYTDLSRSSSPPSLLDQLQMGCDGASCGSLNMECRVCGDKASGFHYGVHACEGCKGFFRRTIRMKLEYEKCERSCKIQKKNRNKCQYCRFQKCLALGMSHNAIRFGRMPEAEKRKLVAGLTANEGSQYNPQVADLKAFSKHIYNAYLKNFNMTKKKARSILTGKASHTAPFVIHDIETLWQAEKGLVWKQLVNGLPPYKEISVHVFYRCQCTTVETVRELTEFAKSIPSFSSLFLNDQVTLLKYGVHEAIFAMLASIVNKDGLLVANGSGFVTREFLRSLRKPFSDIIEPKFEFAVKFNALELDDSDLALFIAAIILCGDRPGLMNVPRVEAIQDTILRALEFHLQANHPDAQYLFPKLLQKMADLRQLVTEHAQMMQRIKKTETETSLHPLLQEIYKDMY
Chain of Vitamin D3 receptor (Homo sapiens) (P11473 whole entry, looked up): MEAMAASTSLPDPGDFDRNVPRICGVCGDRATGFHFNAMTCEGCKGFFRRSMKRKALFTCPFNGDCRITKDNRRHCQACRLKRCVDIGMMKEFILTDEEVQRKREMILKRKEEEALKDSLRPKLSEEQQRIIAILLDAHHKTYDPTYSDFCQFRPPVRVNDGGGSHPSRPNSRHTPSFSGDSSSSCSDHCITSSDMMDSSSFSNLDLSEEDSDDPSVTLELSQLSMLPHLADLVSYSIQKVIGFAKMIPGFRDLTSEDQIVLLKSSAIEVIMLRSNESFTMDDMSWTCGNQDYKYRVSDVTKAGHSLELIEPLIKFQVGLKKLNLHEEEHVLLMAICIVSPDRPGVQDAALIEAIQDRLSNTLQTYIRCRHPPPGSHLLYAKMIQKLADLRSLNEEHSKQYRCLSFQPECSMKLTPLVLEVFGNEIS
Chain of Peroxisome proliferator-activated receptor gamma (Homo sapiens) (P37231 whole entry, looked up): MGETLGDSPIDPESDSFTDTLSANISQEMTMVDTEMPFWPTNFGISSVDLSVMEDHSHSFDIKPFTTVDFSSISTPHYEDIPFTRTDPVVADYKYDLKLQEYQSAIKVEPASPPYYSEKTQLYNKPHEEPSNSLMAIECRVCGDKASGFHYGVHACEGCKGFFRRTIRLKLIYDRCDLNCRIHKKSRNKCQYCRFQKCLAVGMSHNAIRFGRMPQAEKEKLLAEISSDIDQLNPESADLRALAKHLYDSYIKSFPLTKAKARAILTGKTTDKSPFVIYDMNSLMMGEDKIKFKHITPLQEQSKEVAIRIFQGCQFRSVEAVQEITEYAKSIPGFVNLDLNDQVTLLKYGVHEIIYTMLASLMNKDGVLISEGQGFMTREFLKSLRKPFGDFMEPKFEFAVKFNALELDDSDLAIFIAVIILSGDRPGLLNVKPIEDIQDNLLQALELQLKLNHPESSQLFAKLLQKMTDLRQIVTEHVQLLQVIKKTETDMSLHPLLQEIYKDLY

Structure (SMILES)	Potency [1]	Potency [2]	Potency [3]	Potency [4]	Potency [5]	Potency [6]	Potency [7]	Potency [8]	Potency [9]	outcome [10]	Potency [11]	Potency [12]	Potency [13]	Potency [14]	Potency [15]	Potency [16]	Potency [17]	outcome [18]	Potency [19]	Potency [20]
C=C1CC[C@H](O)C/C1=C\C=C1/CCC[C@]2(C)[C@@H]([C@H](C)CCCC(C)C)CC[C@@H]12	inactive	inactive	inactive	54.4 µM (active)	61.1 µM (active)	21.5 µM (active)	48.5 µM (active)	43.2 µM (active)	48.5 µM (active)	inactive	48.5 µM (active)									
CCCCCCCCCCCC[N+](C)(C)Cc1ccccc1	inactive and 67.3 µM (active)	inactive	59.2 µM (active)		17 µM (active) and 15 µM (active) and 26.6 µM (active)		34 µM (active) and 18.9 µM (active) and 16.8 µM (active)	19.1 µM (active) and 18.9 µM (active) and 15 µM (active)	17 µM (active) and 21.2 µM (active)		53.9 µM (active) and 59.7 µM (active) and 29.8 µM (active)	26.8 µM (active) and 29.7 µM (active)	27 µM (active) and 18.9 µM (active) and 23.7 µM (active)	26.6 µM (active)	inactive	42.8 µM (active) and 53.2 µM (active)				
CCN(CC)C(=O)c1cccc(C)c1	inactive	inactive and 60.5 µM (active)	inactive		inactive	inactive	inactive	inactive	inactive	inactive	inactive	inactive	inactive		inactive	inactive	inactive	inactive	inactive	inactive
C[C@](N)(Cc1ccc(O)c(O)c1)C(=O)O	inactive	inactive	inactive	inactive		inactive	inactive	inactive	inactive		inactive	inactive	inactive		inactive	inactive	inactive			
CNNCc1ccc(C(=O)NC(C)C)cc1	inactive	inactive	inactive		inactive	inactive	inactive	inactive	inactive		inactive	inactive	inactive		inactive	inactive		inactive		
Cc1ncc([N+](=O)[O-])n1C	inactive	inactive	inactive		inactive	inactive	inactive	inactive	inactive	inactive	inactive	inactive	inactive	inactive	inactive	inactive		inactive	inactive	inactive
CCCCC(CC)C(=O)O (stereo not drawn)	inactive		inactive	inactive	inactive	inactive	inactive	inactive	inactive		inactive	inactive	inactive	inactive			inactive	inactive	inactive	
CN(C)C(=O)Nc1ccc(Cl)c(Cl)c1	inactive		inactive	inactive	inactive	inactive	inactive	inactive	inactive		inactive	inactive	inactive	inactive			inactive	inactive	inactive	
